In PubChem BioAssay (NCATS):
Inconclusive results are not listed. Unmarked numbers belong to inactive results. Unless noted, the call rests on the fitted dose curve; in most records, active means well fitted inhibition curve with a large enough effect; inconclusive means small, poorly fitted or top-dose-only effect; inactive means no such curve, though single readings can be large or run the other way.

Each compound was assayed against Aldehyde dehydrogenase, mitochondrial (Homo sapiens) (UniProt P05091) (assay: qHTS for Inhibitors of the Aldehyde Dehydrogenase Family (ALDH2) Validation screens (AID 2061302; active means well fitted inhibition curve with a large enough effect; title and protocol of this record describe different tests;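 further: plate controls were DMSO vehicle for no effect and maximal DPI positive control response for full effect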)). Details: ALDH inhibition qHTS; series mostly up to 42.6 µM; activity change, negative = inhibition: at the top concentration.

Compared with CC[N+](CC)(CC)CC(=O)Nc1c(C)cccc1C, CCCNCC(O)COc1ccccc1C(=O)CCc1ccccc1 (stereo unspecified) is higher in “activity change, negative = inhibition” value: 3.92% for the first, 6.28% for the second.

First: c1cnc2c(c1)ccc1cccnc12
Second: Nc1ccc(N2C(=O)c3ccccc3C2=O)c(Cl)c1
The “activity change, negative = inhibition” value of the first is lower: -5.56% for the first, 2.79% for the second.

Going from O=C(O)CCC(=O)N1CCCC1C(=O)O (stereo unspecified) to C[C@H](CS)C(=O)N1CCC[C@H]1C(=O)O, the “activity change, negative = inhibition” value rises from -3.17% to -0.994%.

First: CNCCCC1c2ccccc2C=Cc2ccccc21
Second: CNCCC(Oc1ccccc1C)c1ccccc1 (stereo unspecified)
The “activity change, negative = inhibition” value of the first is lower: 6.17% for the first, 11.5% for the second.

Going from N[C@H](C(=O)O)[C@H]1C[C@@H]1C(=O)O to C=CC[C@H](N)C(=O)O, the “activity change, negative = inhibition” value falls from 4.49% to 1.88%.

Going from C=C1C[C@@]23CC[C@H]4[C@@](C)(CCC[C@@]4(C)C(=O)O)[C@@H]2CC[C@]1(O)C3 to CO[C@H]1O[C@@H]2O[C@]3(C)CC[C@@H]4[C@@H](C)CC[C@H]([C@H]1C)[C@]24OO3, the “activity change, negative = inhibition” value rises from -2.42% to 14.2%.

First: NCCS
Second: O=C(O)C1CN(CCCP(=O)(O)O)CCN1 (stereo unspecified)
The “activity change, negative = inhibition” value of the first is higher: 0.501% for the first, -2.08% for the second.

Going from Nc1ncnc2c1ncn2C1CCCO1 (stereo unspecified) to Nc1nc(Nc2ccccc2)nc2c1ncn2[C@@H]1O[C@H](CO)[C@@H](O)[C@H]1O, the “activity change, negative = inhibition” value rises from -4.81% to -2.5%.

Compared with CC1CCN=C(N)S1 (stereo unspecified), C/C(=C\c1ccc(C(=O)O)cc1)c1ccc2c(c1)C(C)(C)CCC2(C)C is lower in “activity change, negative = inhibition” value: -0.802% for the first, -10.4% for the second.

Going from CC(=O)/C(C)=N/O to Nc1nc(SCc2ccc([N+](=O)[O-])cc2)c2ncn([C@@H]3O[C@H](CO)[C@@H](O)[C@H]3O)c2n1, the “activity change, negative = inhibition” value rises from -10.2% to 16.3%.

CCn1c(=O)[nH]c2cc(Cl)c(Cl)cc21 was tested, and the “activity change, negative = inhibition” value was 7.01%.

The compounds below were run against Retinaldehyde dehydrogenase 3 (Homo sapiens) (UniProt P47895) (assay: qHTS for Inhibitors of the Aldehyde Dehydrogenase Family (ALDH1A3) Validation screen (AID 2061312; further: on the % scale 0 is the no-effect control and ±100 the full control effect; nearly all actives have a fitted effect of over 45% in size)). Details: ALDH1A3 enzyme inhibition qHTS validation, fluorescence; series mostly up to 84.7 µM; activity change, negative = inhibition: at the top concentration.

First: O=c1[nH]c2cc(Cl)ccc2c(O)c1-c1ccc(Oc2ccccc2)cc1
Second: Cn1cc(C2=C(c3ccc(Cl)cc3Cl)C(=O)NC2=O)c2ccccc21
The “activity change, negative = inhibition” value of the first is higher: 16.9% [at 42.4 µM] for the first, 14.3% [at 42.4 µM] for the second.

First: Cc1cc(NC(=O)Nc2ccc3c(ccn3C)c2)sn1
Second: COc1cc(OC)cc(-c2cc3cnc(N)nc3nc2NC(=O)NC(C)(C)C)c1
The “activity change, negative = inhibition” value of the first is lower: 11.1% [at 42.4 µM] for the first, 24.7% [at 42.4 µM] for the second.

Compared with CCSC(=N)N, NCCS is higher in “activity change, negative = inhibition” value: 6.12% [at 42.4 µM] for the first, 6.46% [at 42.4 µM] for the second.

Compared with Cc1nc(N=Nc2ccc(S(=O)(=O)O)cc2S(=O)(=O)O)c(COP(=O)(O)O)c(C=O)c1O, Cc1nc(N=Nc2ccc(C(=O)O)cc2)c(COP(=O)(O)O)c(C=O)c1O is higher in “activity change, negative = inhibition” value: 8.61% [at 42.4 µM] for the first, 10.3% [at 42.4 µM] for the second.

Compared with CN(C)CCCN1c2ccccc2CCc2ccccc21, CN(C)CCCN1c2ccccc2Sc2ccccc21 is higher in “activity change, negative = inhibition” value: -11.2% [at 42.4 µM] for the first, -7.06% [at 42.4 µM] for the second.

Compared with Clc1ccc(N2CCN(Cc3cc4ccccn4n3)CC2)cc1, O=C(CCCCCN1CCN(c2ccccc2-c2ccccc2)CC1)NC1CCCc2ccccc21 (stereo unspecified) is lower in “activity change, negative = inhibition” value: 2.06% [at 42.4 µM] for the first, -19.6% [at 42.4 µM] for the second.

Compared with CNC1(C)C2CCC(C2)C1(C)C (stereo unspecified), CO[C@H]1O[C@@H]2O[C@]3(C)CC[C@@H]4[C@@H](C)CC[C@H]([C@H]1C)[C@]24OO3 is higher in “activity change, negative = inhibition” value: 6.54% [at 42.4 µM] for the first, 8.07% [at 42.4 µM] for the second.

First: CCCCNc1c(C(=O)OCC)c(C)nc2c1cnn2CC
Second: CC[N+](CC)(CC)CC(=O)Nc1c(C)cccc1C
The “activity change, negative = inhibition” value of the first is higher: 26.8% [at 42.4 µM] for the first, 6.33% [at 42.4 µM] for the second.

Going from Nc1ccc(S(=O)(=O)Nc2ccnn2-c2ccccc2)cc1 to Nc1ccc(N2C(=O)c3ccccc3C2=O)c(Cl)c1, the “activity change, negative = inhibition” value rises from -12.9% [at 42.4 µM] to -5.5% [at 42.4 µM].

Going from COc1ccc(-c2ccc(N)[n+](CCCC(=O)O)n2)cc1 to CCCNCC(O)COc1ccccc1C(=O)CCc1ccccc1 (stereo unspecified), the “activity change, negative = inhibition” value rises from 9.64% [at 42.4 µM] to 32.1% [at 42.4 µM].

Going from O=c1onc2n1-c1cc(Br)ccc1OC2 to CCn1c(=O)[nH]c2cc(Cl)c(Cl)cc21, the “activity change, negative = inhibition” value rises from -12.4% [at 42.4 µM] to -10.1% [at 42.4 µM].

First: CCc1cccc(N(C)C(N)=Nc2cccc3ccccc23)c1
Second: CNCCCC1c2ccccc2C=Cc2ccccc21
The “activity change, negative = inhibition” value of the first is lower: -1.22% [at 42.4 µM] for the first, 23.9% [at 42.4 µM] for the second.

First: Nc1nc2ccc(Cl)cc2n2c(-c3ccccc3)nnc12
Second: Nc1nc(Nc2ccccc2)nc2c1ncn2[C@@H]1O[C@H](CO)[C@@H](O)[C@H]1O
The “activity change, negative = inhibition” value of the first is lower: 8.71% [at 42.4 µM] for the first, 18.1% [at 42.4 µM] for the second.

First: CC(=O)O[C@H]1CC2(C)[C@@H](C[C@@H](O)[C@H]3[C@@]4(C)CC[C@@H](O)[C@@H](C)[C@@H]4CC[C@@]32C)C1=C(CCC=C(C)C)C(=O)O (stereo partly specified)
Second: C=C1C[C@@]23CC[C@H]4[C@@](C)(CCC[C@@]4(C)C(=O)O)[C@@H]2CC[C@]1(O)C3
The “activity change, negative = inhibition” value of the first is higher: 2.16% [at 42.4 µM] for the first, -8.1% [at 42.4 µM] for the second.

Compared with c1cnc2c(c1)ccc1cccnc12, CNCCC(Oc1ccccc1C)c1ccccc1 (stereo unspecified) is lower in “activity change, negative = inhibition” value: 32.3% [at 42.4 µM] for the first, -16.4% [at 42.4 µM] for the second.

First: O=C(O)CCC(=O)N1CCCC1C(=O)O (stereo unspecified)
Second: C[C@H](CS)C(=O)N1CCC[C@H]1C(=O)O
The “activity change, negative = inhibition” value of the first is lower: -6.65% [at 42.4 µM] for the first, -2.61% [at 42.4 µM] for the second.

First: N[C@H](C(=O)O)[C@H]1C[C@@H]1C(=O)O
Second: C=CC[C@H](N)C(=O)O
The “activity change, negative = inhibition” value of the first is lower: -16.1% [at 42.4 µM] for the first, -0.0101% [at 42.4 µM] for the second.

First: Nc1ncnc2c1ncn2C1CCCO1 (stereo unspecified)
Second: Nc1nc(SCc2ccc([N+](=O)[O-])cc2)c2ncn([C@@H]3O[C@H](CO)[C@@H](O)[C@H]3O)c2n1
The “activity change, negative = inhibition” value of the first is lower: 17% [at 42.4 µM] for the first, 25.9% [at 42.4 µM] for the second.

Compared with CC1CCN=C(N)S1 (stereo unspecified), C/C(=C\c1ccc(C(=O)O)cc1)c1ccc2c(c1)C(C)(C)CCC2(C)C is lower in “activity change, negative = inhibition” value: 32.2% [at 42.4 µM] for the first, -3.6% [at 42.4 µM] for the second.

Going from CC(=O)/C(C)=N/O to O=C(O)C1CN(CCCP(=O)(O)O)CCN1 (stereo unspecified), the “activity change, negative = inhibition” value falls from 24.8% [at 42.4 µM] to -10.2% [at 42.4 µM].
